According to PubChem BioAssay AID493194 (Broad Institute, 2011):
Measured potencies and affinities stand elsewhere. Results filed as inconclusive are left out.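 Rule for the calls: active = a valid curve of falling signal whose half-effect concentration is at most ten times the top tested dose; inconclusive = flat curve at 30 to 70% inhibition, or poor fit; inactive = signal rise, flat within 30%, or potency beyond limit.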

biological target: Scavenger receptor class B member 1 (Mus musculus) (UniProt Q61009); assay: inhibitors of SR-BI mediated HDL lipid uptake, dose response, ldlA[mSR-BI] cells, fluorescence, cherry pick (AID 493194); conditions: CHO ldlA[mSR-BI] DiI-HDL uptake fluorescence, 3 h; series mostly up to 35 µM; activity change, negative = inhibition: at the top concentration;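 note: CHO cells lacking LDL receptor and overexpressing mouse SR-BI; cellular uptake of fluorescently labeled HDL measured as cell fluorescence; 0% = median of neutral control wells and -100% = median of positive control wells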
Sequence (Q61009 whole entry, looked up): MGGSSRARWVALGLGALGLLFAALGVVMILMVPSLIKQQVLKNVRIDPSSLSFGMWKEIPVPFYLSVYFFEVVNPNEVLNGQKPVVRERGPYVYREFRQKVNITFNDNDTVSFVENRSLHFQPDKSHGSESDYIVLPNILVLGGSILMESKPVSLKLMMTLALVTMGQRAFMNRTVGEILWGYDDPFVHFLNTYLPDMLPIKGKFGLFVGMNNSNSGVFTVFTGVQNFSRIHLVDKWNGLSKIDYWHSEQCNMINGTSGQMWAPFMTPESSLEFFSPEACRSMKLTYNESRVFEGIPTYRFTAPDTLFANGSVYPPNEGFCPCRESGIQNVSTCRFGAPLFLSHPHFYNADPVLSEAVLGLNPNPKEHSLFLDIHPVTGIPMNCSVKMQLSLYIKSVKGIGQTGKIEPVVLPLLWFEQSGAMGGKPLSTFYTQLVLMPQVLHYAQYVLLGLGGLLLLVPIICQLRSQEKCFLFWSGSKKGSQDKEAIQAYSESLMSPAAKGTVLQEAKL

Activity change, negative = inhibition, inactive:
COc1ccc(CNC(=O)C(c2ccc(C)cc2)N(Cc2cccs2)C(=O)c2ccc3c(c2)OCCO3)cc1 (stereo not drawn) 11%
CC[C@@H](C)[C@H](NC(=O)Cc1c(C)c2cc3c(C)c(C)oc3c(C)c2oc1=O)C(=O)O 4.74%
CC(=O)c1c(C)[nH]c(C(=O)Nc2ccc(C)c(S(=O)(=O)Nc3ccc(C)cc3C)c2)c1C 0.571%
O=C(NCc1ccccc1Cl)C1CCN(C(=O)c2sccc2-n2cccc2)CC1 -19.4%
CC[C@H](C)[C@H](NC(=O)c1ccc(Cl)cc1)C(=O)OCC(=O)c1ccc2c(c1)NC(=O)CO2 -32%
CCC(=O)Nc1ccccc1-c1nnn(CC(=O)N2c3ccccc3CC2C)n1 (stereo not drawn) 3.68%
COc1ccccc1C(=O)NCCn1cc(SCC(=O)Nc2nnc(C)s2)c2ccccc21 -22.6%
O=C(OCc1ccccc1)N1CCC2CC1c1cc(-c3ccccc3)ccc12 (stereo not drawn) 36.1%
COc1ccc(NC(=O)c2ccc3c(c2)CCN3S(=O)(=O)c2ccccc2)cc1 -8.87%
COc1ccc2c(c1)CC(C1(O)C(=O)N(C)c3ccccc31)C2=O (stereo not drawn) 75.3%
CCCOC(=O)c1[nH]c2c(c1C)C(=O)CC(c1cc(OC)c(OC)c(OC)c1)C2 (stereo not drawn) -16.9%
CCOc1cc2c3c(c1)C1(C(=O)N3C(C)(C)CC2C)C(C#N)=C(N)N2C(=C1C#N)Nc1ccccc12 (stereo not drawn) 4.74%
O=C(NC1CC2CCCC(C1)N2C(=O)N1CCCCC1)C1CCCCC1 (stereo not drawn) 17.6%
O=C(C[C@H]1C/C=C\CCC(=O)OC[C@H]2CCCN2C1=O)NCCO 127%
CC[C@]12c3[nH]c4cc(-c5ccco5)ccc4c3CCN1C(=O)[C@@H](CC(=O)NCc1ccc(OC)c(OC)c1)C[C@@H]2C(=O)N1CCN(C(=O)c2ccco2)CC1 -27.9%
CCOC(=O)C1CCN(C(=O)Cn2cnc3sc(C)c(S(=O)(=O)N4CCC(C)CC4)c3c2=O)CC1 -14%
Cc1ccc(-n2nc(C)c3c(C(=O)OCC(=O)N(C)C4CCS(=O)(=O)C4)cc(-c4ccccc4)nc32)cc1 (stereo not drawn) -0.532%
N#Cc1ccccc1S(=O)(=O)N1CCN(C(=O)C2CC(=O)N(c3ccc4c(c3)OCCO4)C2)CC1 (stereo not drawn) -4.49%
CCC(C)c1ccccc1N1CC(C(=O)N2CCN(S(=O)(=O)c3cccc([N+](=O)[O-])c3)CC2)CC1=O (stereo not drawn) 36.4%
O=C1C2C3C=CC(C3)C2C(=O)N1c1cccc(N2C(=O)C3C4C=CC(C4)C3C2=O)n1 (stereo not drawn) 100%
O=C(NNc1c(F)c(F)cc(F)c1F)C1CCN(S(=O)(=O)c2ccccc2F)CC1 -3.65%
CC(C)(C)N(Cc1ccccc1)C(=O)COC(=O)CN1C(=O)NC2(CCCC2)C1=O 55.6%
CCNc1nc(Cl)nc(-c2cn(-c3ccccc3)c3ccccc23)n1 -14.1%
COc1ccc2sc(-c3ccc(N(C)C)cc3)c(C#Cc3cncn3C)c2c1 10.8%
COc1cc([N+](=O)[O-])ccc1NC(=O)NCC1CCN(Cc2ccc(Cl)cc2)CC1 -13%
O=C(Nc1ccc(N2CCOCC2)cc1)c1cccc(S(=O)(=O)N2CCC(Cc3ccccc3)CC2)c1 21.7%
CCn1nc(C)c(CN2CCc3c([nH]c4ccccc34)C2c2ccc(F)c(OC)c2)c1C (stereo not drawn) -40.9%
CN(C)c1ccc(/C=C2\Oc3ccc(C#Cc4cccc(N)c4)cc3C2=O)cc1 5.11%
COc1ccc(OCCSc2nnc(-c3cccnc3)n2N)cc1 -6.66%
CCCCC(c1nnnn1CC1CCCO1)N1CCN(c2cc(Cl)ccc2C)CC1 (stereo not drawn) -10.9%
COc1ccc(COC(=O)c2ccc(Br)c(S(=O)(=O)N3CCOCC3)c2)cc1F -34.5%
Cc1ccc(C)c(N2CCN(CCCNC(=O)Cn3c(=O)c4cccn4c4cccnc43)CC2)c1 2.88%
CNc1sc(C(=O)c2cccs2)c(N)c1-c1nc2ccccc2s1 -39.9%
Cc1ccc(NC(=O)c2cc(S(=O)(=O)N3CCOCC3)c(Br)s2)cc1 -29.7%
O=C(N[C@@H]1C/C=C\C[C@H](CC(=O)N(CCO)Cc2ccccc2)C(=O)NC[C@@H](c2ccccc2)OC1=O)OCC1c2ccccc2-c2ccccc21 17.1%
O=C(N[C@@H]1C/C=C\C[C@@H](CC(=O)N(CCO)Cc2ccccc2)C(=O)NCCOC1=O)OCC1c2ccccc2-c2ccccc21 -31.4%
Cc1ccc(-c2cc(C(=O)Nc3sc4c(c3C(=O)NCc3ccco3)CCC4)[nH]n2)c(O)c1 46.6%
Cc1cccc(-c2ccc3c(c2)C2CC3CCN2C(=O)OCc2ccccc2)c1 (stereo not drawn) -7.63%
